In assay [1] the test system is DLD1. Nature of the assay: cell viability (CellTiter-Glo) relative to plate median (fraction of plate median); higher = more viable cells. To be noted: 5 µM; treatment time 24 h; reporter: 7TFP. The procedure, abridged:
(§1)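 On parallel plates, a Tecan F500 reader recorded either firefly luciferase or CellTiterGlo luminescence. The plates held colorectal cancer cells stably transduced with lentiviral TCF/Wnt firefly luciferase reporters (7TFP or TCF4/Wnt), seeded in 384-well format and treated 24 h later with library compounds at a final 5 µM for 24 h. Per-well signals were normalised to the plate median (webcellHTS2, additive, no log transformation), and two independent replicates were averaged.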
(In general: In ATP-based viability assays light output follows the ATP content of the culture.)

For assay [2], the system named is HCT116. The assay is described as above. To be noted: 5 µM; treatment time 24 h; reporter: TCF4/Wnt. The procedure, abridged:
as §1

Assay [3] has as its system SW480. The assay is described as above. To be noted: 5 µM; treatment time 24 h; reporter: 7TFP. In a few lines:
as §1

In assay [4] the test system is DLD1. Nature of the assay: TCF/Wnt firefly luciferase reporter signal relative to plate median (fraction of plate median); higher = higher Wnt reporter signal. As to conditions: 5 µM; treatment time 24 h; reporter: 7TFP. In a few lines:
as §1
On the technique in general: In a reporter assay the amount or activity of a reporter protein is the signal.

Assay [5] concerns SW480. Described as above. As to conditions: 5 µM; treatment time 24 h; reporter: 7TFP. In a few lines: as §1

± gives the standard deviation of the averaged measurements.

On to `C=C(C)[C@@H]1C[C@H]2O[C@](O)(C/C(C)=C\C(=O)/C=C(/C)C[C@@H]3OC(=O)[C@]24O[C@@H]34)[C@H]1O` [bipinnatolide F], for which the cell viability in assay [1] amounted to 1.02 ± 0.028; in assay [2] it was 0.943 ± 0.018; in assay [3], 0.94 ± 0.074. Also, the results for the “TCF/Wnt firefly luciferase reporter signal” value in assay [4] and in assay [5] were 1.01 ± 0.059 and 0.994 ± 0.023, respectively.

`OC(CCN1CCCC1)(c1ccccc1)C1CCCCC1` (stereo not given): the values for the cell viability in assay [1], in assay [2] and in assay [3] were 1.03, 1.01 ± 0.043 and 1.03 ± 0.054, respectively. Besides, the “TCF/Wnt firefly luciferase reporter signal” value in assay [4] was 1.12 ± 0.15; in assay [5] it was 0.981 ± 0.017.

On to `Cc1occc(=O)c1O`, for which the figures for the cell viability in assay [1], in assay [2] and in assay [3] were 0.962 ± 0.0099, 0.973 ± 0.039 and 0.936 ± 0.021, respectively. Besides, the “TCF/Wnt firefly luciferase reporter signal” value came out at 0.938 ± 0.1 in assay [4] and 0.85 ± 0.042 in assay [5].

As for `CC(=O)/C=C\[C@@H]1[C@@]2(C)CCCC(C)(C)C2CC[C@@]1(C)O` (stereo not given in full), the cell viability in assay [1] came to 1 ± 0.025; in assay [2] it was 1.14 ± 0.05; in assay [3], 1.055 ± 0.0071. For the same compound, the “TCF/Wnt firefly luciferase reporter signal” value in assay [4] was 1.165 ± 0.0071; in assay [5] it was 0.93 ± 0.11.

As to `CC(=O)O[C@H]1C[C@@]2(C)[C@H](c3ccoc3)OC(=O)[C@H]3O[C@]32[C@@]2(C)C1[C@]1(C)C(C[C@H]2OC(C)=O)C(C)(C)[C@H](OC(C)=O)C[C@@H]1OC(C)=O` (stereo partly drawn) [11alpha-ACETOXYKHIVORIN], the cell viability in assay [1] turned out to be 0.973 ± 0.014; in assay [2] it was 0.895 ± 0.088; in assay [3] it was 0.941 ± 0.013. Besides, the figures for the “TCF/Wnt firefly luciferase reporter signal” value in assay [4] and in assay [5] were 1 ± 0.14 and 1.05 ± 0.11, respectively.

For `COc1c(O)cc2c(c1O)[C@@H]1O[C@H](CO)[C@@H](O)[C@H](O)[C@H]1OC2=O`, the figures for the cell viability in assay [1], in assay [2] and in assay [3] were 0.966 ± 0.049, 0.912 ± 0.039 and 1.02 ± 0.04, respectively. Moreover, the “TCF/Wnt firefly luciferase reporter signal” value came out at 0.981 ± 0.14 in assay [4] and 1.09 ± 0.092 in assay [5].

Take `COc1c2ccoc2cc2oc(=O)ccc12`: the figures for the cell viability in assay [1], in assay [2] and in assay [3] were 1.02 ± 0.046, 0.946 ± 0.018 and 0.978 ± 0.015, respectively. For the same compound, the “TCF/Wnt firefly luciferase reporter signal” value in assay [4] came out at 0.984 ± 0.093; in assay [5], 1.01 ± 0.028.

As to `N[C@H]1C(O)O[C@H](CO)[C@@H](O)[C@@H]1O` (stereo not given in full), the cell viability in assay [1] came out at 0.973 ± 0.037; in assay [2] it was 0.993 ± 0.024; in assay [3] it was 0.99 ± 0.013. Further, the results for the “TCF/Wnt firefly luciferase reporter signal” value in assay [4] and in assay [5] were 1.12 and 1.06 ± 0.021, respectively.

For the compound `COc1cc([S+](C)[O-])ccc1-c1nc2cccnc2[nH]1` (stereo not given), the cell viability in assay [1] was 0.968 ± 0.028; in assay [2], 0.979 ± 0.058; in assay [3], 0.953 ± 0.025. In addition, the “TCF/Wnt firefly luciferase reporter signal” value is 0.907 ± 0.22 in assay [4] and 0.794 ± 0.057 in assay [5].

In the case of `CCCC(CCC)C(=O)O`, the results for the cell viability in assay [1], in assay [2] and in assay [3] were 1.03 ± 0.045, 1.09 ± 0.035 and 0.973 ± 0.052, respectively. Further, the “TCF/Wnt firefly luciferase reporter signal” value was found to be 1.115 ± 0.0071 in assay [4] and 1.06 ± 0.078 in assay [5].

As to `CO/N=C(\C(=O)N[C@@H]1C(=O)N2C(C(=O)OC(C)OC(C)=O)=C(COC(N)=O)CS[C@H]12)c1ccco1` (stereo not given in full), the cell viability in assay [1] was 1.03; in assay [2] it was 1.05 ± 0.079; in assay [3], 0.9685 ± 0.005. The “TCF/Wnt firefly luciferase reporter signal” value in assay [4] is 0.981 ± 0.027; in assay [5], 1.

`C[C@]12C=CC(=O)C=C1CC[C@@H]1[C@@H]2[C@@H](O)C[C@@]2(C)[C@H]1CC[C@]2(O)C(=O)COC(=O)CCC(=O)O`: the cell viability in assay [1] turned out to be 1.02 ± 0.028; in assay [2] it was 1.01 ± 0.092; in assay [3], 1.03 ± 0.014. Also, the “TCF/Wnt firefly luciferase reporter signal” value in assay [4] stood at 1.075 ± 0.0071; in assay [5] it was 0.969 ± 0.072.

`Oc1cc2c(cc1O)C(c1ccccc1)CNCC2` (stereo not given): the cell viability in assay [1] was determined as 0.981 ± 0.019; in assay [2], 0.944 ± 0.05; in assay [3], 0.934 ± 0.025. For the same compound, the results for the “TCF/Wnt firefly luciferase reporter signal” value in assay [4] and in assay [5] were 1.08 ± 0.05 and 1.05 ± 0.064, respectively.

`COC(=O)C(N)CS` (stereo not given): the results for the cell viability in assay [1], in assay [2] and in assay [3] were 0.972 ± 0.054, 0.965 ± 0.092 and 1 ± 0.036, respectively. The “TCF/Wnt firefly luciferase reporter signal” value in assay [4] came out at 0.836 ± 0.039; in assay [5], 0.91 ± 0.03.

On to `Cc1cc(=O)oc2cc(O)c(O)cc12`, for which the values for the cell viability in assay [1], in assay [2] and in assay [3] were 0.951 ± 0.035, 0.886 ± 0.071 and 0.98 ± 0.057, respectively. The “TCF/Wnt firefly luciferase reporter signal” value is 0.711 ± 0.25 in assay [4] and 1.085 ± 0.0071 in assay [5].

(Values after the supplement of paper PMC6522484.)
